An excerpt weighted towards active compounds, which were near 3.2% of everything screened.
CHT block = inhibits the human high affinity choline transporter. B-score at 10 µM. CHT-expressing cells, membrane potential dye, choline response; active compounds read low. AID 488975. Q9GZV3. 0.86% of 310,000 active;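 active means B-score over 3 SD under the library average, and starting fluorescence ratio not unusually high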;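 further: choline stimulus applied at its EC90 after an EC20 pre-addition; B-score computed on integrated fluorescence ratio after choline addition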
TMEM16A act = mouse TMEM16A channel activation, primary screen | 0.3% of 340,000 active | B-score at 10 µM | HEK293 TMEM16A/YFP-H148Q/I152L, iodide quench fluorescence; active compounds read low | Q8BHY3;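 active means fluorescence-ratio B-score plate-corrected deviation score at least 3 library SD below zero, with starting fluorescence score within 5 deviations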;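 further: channel opened by trigger with iodide after compound preincubation; score built on the fluorescence ratio of max minus min over baseline; more negative score means more quench and so TMEM16A activation or potentiation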
CHT allo act = allosterically activates the human high affinity choline transporter | Q9GZV3 | CHT-expressing cells, membrane potential dye, choline EC20; active compounds read high; LV-AA mutant CHT in HEK293 cells | B-score at 10 µM | 0.49% of 310,000 active;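 active means initial fluorescence not abnormally high and integrated response B-score, plate-corrected, over 3 SD above library mean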
ANO1 block = inhibitors of mouse TMEM16A calcium-activated chloride channel; Q8BHY3; HEK293 TMEM16A/YFP iodide influx fluorescence, ionomycin; normalized B-score (activity score, 25-100; higher = stronger inhibition) at 10 µM; 1.2% of 310,000 active;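 active means ratio plate-corrected score three or more library SD toward inhibition, starting fluorescence score within five deviations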;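 further: score derived from kinetic fluorescence span divided by baseline fluorescence per well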
Kir21 inh = Kir2.1 (mouse) channel inhibition; HEK293-Kir2.1, FluxOR thallium flux fluorescence; active compounds read low; 0.85% of 310,000 active; B-score at 10 µM;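 active means fluorescence ratio B-score at or below minus 3 SD of library scores, with starting-brightness B-score within 2 SD, cut at about -4.2 in these data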;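 further: channel flux triggered by added potassium and thallium sulfate stimulus; B-score of peak minus minimum fluorescence over baseline after thallium stimulus; more negative B-score means stronger Kir2.1 block with less thallium influx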
Target sequence (P35561 whole entry, looked up): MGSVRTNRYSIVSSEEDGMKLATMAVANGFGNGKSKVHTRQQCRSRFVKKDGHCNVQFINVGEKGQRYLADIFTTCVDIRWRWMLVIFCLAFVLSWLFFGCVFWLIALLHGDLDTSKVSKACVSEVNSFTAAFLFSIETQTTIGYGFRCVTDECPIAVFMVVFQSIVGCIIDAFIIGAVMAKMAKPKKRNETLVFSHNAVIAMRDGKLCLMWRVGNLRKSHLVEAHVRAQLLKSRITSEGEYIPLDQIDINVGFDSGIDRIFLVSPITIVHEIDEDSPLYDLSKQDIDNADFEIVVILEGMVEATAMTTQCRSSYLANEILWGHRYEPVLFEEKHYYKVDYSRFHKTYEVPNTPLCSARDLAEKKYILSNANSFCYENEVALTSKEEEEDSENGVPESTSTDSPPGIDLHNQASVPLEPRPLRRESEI
Rce1 inhib = yeast Ras-converting enzyme inhibition; yeast membranes, quenched prenylated peptide cleavage fluorescence; 0.27% of 290,000 active; Q03530; calls only;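 active means fall in fluorescence gain of 50% or more versus controls, with final raw signal at or below 3038400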;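 further: plate controls were neutral control wells for no effect and wells lacking membranes for full effect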
CHT inh conf = confirmation of human choline transporter CHT inhibitors; CHT-expressing cells, choline membrane potential dye; LV-to-AA substituted CHT, HEK293 cells; CHT activity remaining % of control (active compounds read low), % at 10 µM; 70% of 2,400 active; shares compounds with CHT block;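 active means choline transporter activity left, mean of duplicates at 10 µM, below buffer-only control mean minus 3 SD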;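 further: depolarization triggered by choline at its EC90 following an EC20 pre-addition; 0% = hemicholinium-3 full block and 100% = buffer-only control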
HEK293 MPD ctr = counter-screen for CHT inhibitors: effect in parental HEK293 cells. shares compounds with CHT block. membrane potential dye, choline response; active = decrease or increase beyond buffer ±3SD. membrane potential ratio readout (active if shifted either direction beyond buffer ±3SD; no single direction) at 10 µM. 4% of 2,400 active. AID 493222;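 further: parental cells lack the transporter so any hit is non-specific; ratio is peak minus trough fluorescence over baseline after EC90 choline challenge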
* marks the source's active call; other numbers are inactive results.

Results for Cc1ccc(S(=O)(=O)N(C)C)cc1[N+](=O)[O-] ?
CHT block: inactive; TMEM16A act: inactive; CHT allo act: inactive; ANO1 block: inactive; Kir21 inh: 0.84; Rce1 inhib: inactive

How did Cc1nn(CC(O)COc2ccc3c(c2)CCC3)c(C)c1Br (configuration not stated) do in these assays?
CHT block: inactive; TMEM16A act: inactive; CHT allo act: inactive; ANO1 block: inactive; Kir21 inh: -0.01; Rce1 inhib: inactive

What do the screens show for `CCCn1c2ccccc2c2cnn(CC(=O)NCCN(C)C)c(=O)c21`?
CHT block: -8.01*; TMEM16A act: inactive; CHT allo act: inactive; ANO1 block: inactive; Kir21 inh: -0.02; Rce1 inhib: inactive; CHT inh conf: 18.5%*; HEK293 MPD ctr: inactive

How did Cc1ccc(OCCC(=O)OCC(=O)NC(=O)NC2CCCCC2)cc1 do in these assays?
CHT block: inactive; TMEM16A act: inactive; CHT allo act: inactive; ANO1 block: inactive; Kir21 inh: 1.71; Rce1 inhib: inactive

What do the screens show for `Cc1cc(Nc2ccccc2)n(-c2ccccc2)n1`?
CHT block: inactive; TMEM16A act: inactive; CHT allo act: inactive; ANO1 block: inactive; Kir21 inh: -0.33; Rce1 inhib: inactive

Results for Cc1ccccc1NS(=O)(=O)c1ccc(N2CCCC2=O)cc1 ?
CHT block: -4.96*; TMEM16A act: inactive; CHT allo act: inactive; ANO1 block: inactive; Kir21 inh: -0.38; CHT inh conf: inactive; HEK293 MPD ctr: inactive

Results for COc1cc2c(cc1OC)CN(C(=O)C1CCC(=O)N(CCCN3CCOCC3)C1)CC2 (configuration not stated) ?
CHT block: inactive; TMEM16A act: inactive; CHT allo act: inactive; ANO1 block: inactive; Kir21 inh: 0.01; Rce1 inhib: inactive

How did CCn1cc(/C=C(\NC(=O)c2ccccc2F)C(=O)N2CCOCC2)c2ccccc21 do in these assays?
CHT block: -5.1*; TMEM16A act: inactive; CHT allo act: inactive; ANO1 block: inactive; Kir21 inh: 0.75; Rce1 inhib: active; CHT inh conf: 46.3%*; HEK293 MPD ctr: inactive

Results for Cc1ccc(-c2nnc(N3CCCCC3)c3ccccc23)cc1S(=O)(=O)N1CCN(C)CC1 ?
CHT block: -7.27*; TMEM16A act: inactive; CHT allo act: inactive; ANO1 block: inactive; Kir21 inh: 0.1; Rce1 inhib: inactive; CHT inh conf: 41.9%*; HEK293 MPD ctr: inactive

How did Cc1cccc(N=C2NC(=O)/C(=C/c3cccs3)S2)c1 do in these assays?
CHT block: inactive; TMEM16A act: inactive; CHT allo act: inactive; ANO1 block: inactive; Kir21 inh: -1.77; Rce1 inhib: inactive

Results for Cc1nc(N2CCN(S(=O)(=O)c3ccccc3C#N)CC2)c2c(-c3ccccc3)csc2n1 ?
TMEM16A act: inactive

How did CC1(C)C(C=C(Cl)Cl)C1C(=O)Nc1ccc(S(=O)(=O)Nc2ncccn2)cc1 (configuration not stated) do in these assays?
CHT block: -5.06*; TMEM16A act: inactive; CHT allo act: inactive; ANO1 block: inactive; Kir21 inh: 2.59; Rce1 inhib: inactive; CHT inh conf: 33.0%*; HEK293 MPD ctr: inactive

How did O=C(Nc1ccccc1OC(F)F)c1cccc(S(=O)(=O)N2CCCC2)c1 do in these assays?
CHT block: -5.07*; TMEM16A act: inactive; CHT allo act: inactive; ANO1 block: inactive; Kir21 inh: -1.21; Rce1 inhib: inactive; CHT inh conf: 55.6%*; HEK293 MPD ctr: inactive
